The results in this text go back to PubChem BioAssay (Tox21).

Records with an inconclusive call do not appear. Unmarked numbers belong to inactive results. Active and inactive are the calls of the source. The call rests on the fitted dose curve; in most records, active means well fitted cell-killing curve with a large enough effect in the repeat runs; inconclusive means weak or mixed curves, or effect the other way; inactive means flat fitted curve, though single readings scatter.

The nature of test [1]: cAMP Responsive Elements (CRE) small molecule antagonists, cell-based qHTS assay: qHTS cell viability counter screen (AID 2060913). Further: nearly all actives have a fitted effect of over 40% in size. Put shortly: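 CRE-bla HEK293T cells were seeded in assay medium with 10% dialyzed FBS, incubated 18 hrs at 37 C, then exposed to compounds plus 0.25 uM final NKH477 for 3 hrs. Viability was read by CellTiter-Glo luminescence after 30 min, in the same wells.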

Test [2] is described as follows: cAMP Responsive Elements (CRE) small molecule agonists, cell-based qHTS assay: qHTS cell viability counter screen (AID 2060914). Further: nearly all actives have a fitted effect of over 50% in size. Put shortly: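 Cells are seeded and incubated 18 h, treated with compounds in DMSO for 3 h, read for the bla reporter, then given CellTiter-Glo; luminescence is measured after 30 min at room temperature.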
On the % scale 0 is the no-effect control and ±100 the full control effect.

For `CCN(CC)S(=O)(=O)c1ccc(C(=O)O)cc1`, the Potency result in test [1] and in test [2] was “inactive” each time.
In the case of `CCCCC(=O)O[C@]1(C(=O)CO)[C@@H](C)C[C@H]2[C@@H]3CCC4=CC(=O)C=C[C@]4(C)[C@@]3(F)[C@@H](O)C[C@@]21C`, the Potency entry in test [1] and in test [2] was “inactive” in each case.
For the compound `CCCCCCCCCCCCO`, the Potency result in test [1] and in test [2] was “inactive” in each case.
As for `CCCCCC(C)N` (stereo unspecified), the Potency entry in test [1] and in test [2] was “inactive” throughout.
Take `Cc1ccc(CO)cc1`: the Potency entry in test [1] and in test [2] was “inactive” in each case.
For `NCC1(Cc2noc(=O)[nH]2)CCCCC1`, the Potency entry in test [1] and in test [2] was “inactive” throughout.
For the compound `COc1cccc(N)c1`, the Potency result in test [1] and in test [2] was “inactive” each time.
As for `C=C(C)[C@@H]1CC=C(C)CC1`, the Potency result in test [1] and in test [2] was “inactive” each time.
For `Cc1cc(-n2nc3ccc(Cl)cc3n2)c(O)c(C(C)(C)C)c1`, the Potency entry in test [1] and in test [2] was “inactive” each time.
Consider `CCOc1ccccc1OCC1CNCCO1` (stereo unspecified), for which the Potency entry in test [1] and in test [2] was “inactive” in each case.
Turning to `CC(CO)(CO)CO`, the Potency entry in test [1] and in test [2] was “inactive” each time.
On to `C/C=C/C(=O)CC`, for which the viability change, negative = cytotoxic in test [1] is 6.92% [at 18.9 µM]. The activity change, negative = cytotoxicity in test [2] is 7.79% [at 18.9 µM].
For the compound `c1ccc2sc(SSN3CCOCC3)nc2c1`, the Potency result in test [1] and in test [2] was “inactive” throughout.
In the case of `CC(C)(C)c1n[nH]c(=O)n(N)c1=O`, the Potency result in test [1] and in test [2] was “inactive” in each case.
For the compound `N#C/C(=C1\SCC(c2ccccc2Cl)S1)n1ccnc1` (stereo unspecified), the Potency result in test [1] and in test [2] was “inactive” each time.
`CCCCCCCC(=O)O`: the Potency result in test [1] and in test [2] was “inactive” throughout.
For the compound `CCc1oc2ccccc2c1C(=O)c1cc(I)c(O)c(I)c1`, the Potency entry in test [1] and in test [2] was “inactive” each time.
With `COc1ccccc1N1CCN(CCCCNC(=O)c2ccc(-c3ccc(C(C)=O)cc3)cc2)CC1`, the Potency entry in test [1] and in test [2] was “inactive” in each case.
As to `CCC(Cl)C(Cl)C(Cl)CC(Cl)C(Cl)C(C)Cl` (stereo unspecified), the Potency result in test [1] and in test [2] was “inactive” each time.
Turning to `O=c1c(-c2ccc(O)cc2)coc2cc(O)cc(O)c12`, the Potency entry in test [1] and in test [2] was “inactive” each time.
Consider `C=CC(=O)OCCCCCCCCCC`, for which the Potency result in test [1] and in test [2] was “inactive” in each case.
In the case of `CC(C)(C)C1CCC(O)CC1` (stereo unspecified), the Potency result in test [1] and in test [2] was “inactive” in each case.
With `C=C(C)C(=O)OCCCCCC`, the Potency entry in test [1] and in test [2] was “inactive” in each case.
As for `CCOCCO`, the Potency entry in test [1] and in test [2] was “inactive” each time.
As for `NC(=S)NNC(N)=S`, the Potency entry in test [1] and in test [2] was “inactive” each time.
In the case of `O=C(O)Cc1ccc2c(c1)C(=O)c1ccccc1CO2`, the Potency entry in test [1] and in test [2] was “inactive” throughout.
For `C=C(C#N)C(=O)OCC`, the Potency entry in test [1] and in test [2] was “inactive” throughout.
Turning to `Nc1ccc2c(S(=O)(=O)O)cccc2c1S(=O)(=O)O`, the Potency entry in test [1] and in test [2] was “inactive” in each case.
Turning to `O=C(O)c1ccc(CO)o1`, the Potency entry in test [1] and in test [2] was “inactive” throughout.
Turning to `COc1cc(CNC(=O)CCCC/C=C/C(C)C)ccc1O`, the Potency entry in test [1] and in test [2] was “inactive” throughout.
With `CCOc1ccccc1O`, the Potency entry in test [1] and in test [2] was “inactive” throughout.
`CC1=CP(=O)(c2ccccc2)CC1` (stereo unspecified): the Potency entry in test [1] and in test [2] was “inactive” each time.
On to `CCCCCCCCCCCCCCCC(=O)OC`, for which, in test [1], the viability change, negative = cytotoxic was 14.8% [at 18.9 µM]. Moreover, the activity change, negative = cytotoxicity in test [2] was -20.6% [at 18.9 µM].
The like results for `N[C@@H](C(=O)N[C@@H]1C(=O)N2C(C(=O)O)=C(Cl)CS[C@H]12)c1ccccc1` were, in that order, 0.002% [at 8.39 µM] and 8.3% [at 8.39 µM].
On to `O=[N+]([O-])c1ccc(Oc2ccc([N+](=O)[O-])cc2)cc1`, for which the Potency entry in test [1] and in test [2] was “inactive” each time.
As for `CCCCCCCCCC(=O)OCC`, the Potency entry in test [1] and in test [2] was “inactive” each time.
As for `Cc1ccc(C)c(OCCCC(C)(C)C(=O)O)c1`, the Potency result in test [1] and in test [2] was “inactive” throughout.
Consider `CCC(=O)O[C@]1(C(=O)SCF)[C@H](C)C[C@H]2[C@@H]3C[C@H](F)C4=CC(=O)C=C[C@]4(C)[C@@]3(F)[C@@H](O)C[C@@]21C`, for which the Potency result in test [1] and in test [2] was “inactive” in each case.
In the case of `O=C(O)C1=NN(c2ccc(S(=O)(=O)O)cc2)C(=O)C1`, the Potency result in test [1] and in test [2] was “inactive” in each case.
Turning to `CCCOC(=O)c1ccc(C(=O)OCCC)nc1`, the Potency result in test [1] and in test [2] was “inactive” in each case.
Regarding `COc1ccc(OC)c(N=Nc2c(O)ccc3ccccc23)c1`, the Potency result in test [1] and in test [2] was “inactive” throughout.
`C/C=C/C=C/C(=O)O`: the Potency entry in test [1] and in test [2] was “inactive” each time.
On to `CCN(CC)c1ccc(N=Nc2ccccc2)cc1`, for which the Potency entry in test [1] and in test [2] was “inactive” throughout.
Consider `CCC(=O)OC/C=C(\C)CCC=C(C)C`, for which the Potency entry in test [1] and in test [2] was “inactive” each time.
On to `O=C(O)c1cc(O)c2c(c1)C(=O)c1cccc(O)c1C2=O`, for which the Potency entry in test [1] and in test [2] was “inactive” throughout.
For the compound `CC(C)(C)OCC1CO1` (stereo unspecified), the Potency entry in test [1] and in test [2] was “inactive” each time.
For the compound `O=C=Nc1cccc(C(F)(F)F)c1`, the Potency result in test [1] and in test [2] was “inactive” throughout.
Take `CC(=O)CC(=O)Nc1ccc(S(=O)(=O)O)cc1`: the Potency entry in test [1] and in test [2] was “inactive” each time.
`CCn1c2ccccc2c2cc([N+](=O)[O-])ccc21`: the Potency entry in test [1] and in test [2] was “inactive” throughout.
For `COC(=O)c1ccc(C=O)cc1`, the Potency entry in test [1] and in test [2] was “inactive” in each case.
On to `CC(C)(C)CC(C)(C)N`, for which the Potency result in test [1] and in test [2] was “inactive” in each case.
On to `Cc1nc2ccccc2c(=O)o1`, for which the Potency result in test [1] and in test [2] was “inactive” in each case.
Regarding `CCC(C)(C)C(=O)O[C@H]1C[C@@H](C)C=C2C=C[C@H](C)[C@H](CC[C@@H]3C[C@@H](O)CC(=O)O3)[C@H]21`, the Potency result in test [1] and in test [2] was “inactive” throughout.
Regarding `CCCCCCCCCC=O`, the Potency result in test [1] and in test [2] was “inactive” throughout.
On to `Cc1ccc(C)c(N)c1`, for which the Potency result in test [1] and in test [2] was “inactive” throughout.
Consider `O=C(O)[C@@H](O)[C@H](O)[C@H](O)[C@@H](O)C(=O)O`, for which the Potency entry in test [1] and in test [2] was “inactive” each time.
On to `Nc1ccc(S(=O)(=O)O)c(N)c1`, for which the Potency result in test [1] and in test [2] was “inactive” in each case.
For the compound `O=Cc1cccc([N+](=O)[O-])c1`, the Potency entry in test [1] and in test [2] was “inactive” each time.
